Assay [1] deals with Rap guanine nucleotide exchange factor 3 (Homo sapiens) (UniProt O95398). Briefly: Confirmatory qHTS for agonist of cAMP-regulated guanine nucleotide exchange factor 3 (EPAC1) (AID 1645881).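 Further: EPAC1 catalysed release of BODIPY-GDP from Rap1B seen as fluorescence loss; 100% = effect of cAMP agonist control; nearly all actives have a fitted effect of over 75% in size.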
Assay [2] deals with Rap guanine nucleotide exchange factor 4 (Homo sapiens) (UniProt Q8WZA2). Briefly: Confirmatory qHTS for agonist of cAMP-regulated guanine nucleotide exchange factor 4 (EPAC2) (AID 1645884).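 Further: nucleotide exchange releases bodipy-GDP from Rap1 and this lowers its fluorescence; on the % scale 0 is the no-effect control and ±100 the full control effect; nearly all actives have a fitted effect of over 65% in size.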
Rap guanine nucleotide exchange factor 4 (Homo sapiens), sequence (Q8WZA2 whole entry, looked up): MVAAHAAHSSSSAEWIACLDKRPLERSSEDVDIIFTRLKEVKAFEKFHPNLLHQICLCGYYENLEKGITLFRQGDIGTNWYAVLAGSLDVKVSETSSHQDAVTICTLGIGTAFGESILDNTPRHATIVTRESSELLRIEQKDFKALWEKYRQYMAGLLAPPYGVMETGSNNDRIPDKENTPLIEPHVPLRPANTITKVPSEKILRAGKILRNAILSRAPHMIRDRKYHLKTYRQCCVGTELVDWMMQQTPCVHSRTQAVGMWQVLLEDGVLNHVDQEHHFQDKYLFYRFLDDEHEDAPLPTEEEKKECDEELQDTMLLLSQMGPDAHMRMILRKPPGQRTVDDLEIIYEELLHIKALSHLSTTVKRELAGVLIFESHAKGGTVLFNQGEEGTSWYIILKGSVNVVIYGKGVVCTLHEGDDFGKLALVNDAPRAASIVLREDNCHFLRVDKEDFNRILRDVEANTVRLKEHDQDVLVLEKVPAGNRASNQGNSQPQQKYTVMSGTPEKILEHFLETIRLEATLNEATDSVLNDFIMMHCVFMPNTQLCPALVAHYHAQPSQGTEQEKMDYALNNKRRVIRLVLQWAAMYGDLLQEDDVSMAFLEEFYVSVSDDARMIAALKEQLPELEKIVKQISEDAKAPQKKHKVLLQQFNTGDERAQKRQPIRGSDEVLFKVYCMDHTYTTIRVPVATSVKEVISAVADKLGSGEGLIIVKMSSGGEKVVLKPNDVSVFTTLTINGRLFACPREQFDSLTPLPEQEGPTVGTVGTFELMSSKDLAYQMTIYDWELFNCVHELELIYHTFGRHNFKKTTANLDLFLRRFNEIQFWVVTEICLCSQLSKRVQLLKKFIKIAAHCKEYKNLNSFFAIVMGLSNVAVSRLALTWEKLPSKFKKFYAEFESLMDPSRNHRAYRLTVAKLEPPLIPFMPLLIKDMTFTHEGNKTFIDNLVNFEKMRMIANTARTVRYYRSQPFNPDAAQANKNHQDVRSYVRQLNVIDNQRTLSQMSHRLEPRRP
For assay [3] the target is unchanged. Briefly: Confirmatory qHTS for antagonist of cAMP-regulated guanine nucleotide exchange factor 4 (EPAC2) (AID 1645885). Further: nearly all actives have a fitted effect of over 25% in size. On activity change, negative = inhibition: on the % scale 0 is the no-effect control and ±100 the full control effect.
Assay [4] concerns the target Rap guanine nucleotide exchange factor 3 (Homo sapiens) (UniProt O95398). Briefly: Counterscreen qHTS for antagonist of cAMP-regulated guanine nucleotide exchange factor 3 (EPAC1) (AID 1645888).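 Further: fluorescence loss as bound BODIPY-GDP is released from Rap1B; % of control where 0% means no effect.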 Put shortly:
(§1)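 Measured: fluorescence of BODIPY-GDP bound to Rap1B, which falls as exchange proceeds. Conditions include 50 uM competing GDP, 5 and 30 min reads, and a later cAMP challenge for antagonist detection.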

The target is the same in assay [5]. Briefly: Counterscreen qHTS for agonist of cAMP-regulated guanine nucleotide exchange factor 3 (EPAC1) (AID 1645889). Further: nearly all actives have a fitted effect of over 40% in size. Further: potency means the concentration at half of the fitted maximal effect. On activation: % of control where 0% means no effect. Put shortly:
as §1

Records with an inconclusive call do not appear. Values without a mark were called inactive. The source made the active and inactive calls. The call rests on the fitted dose curve; in most records, active means well fitted curve in the direction sought with a large enough effect; inconclusive means small, poorly fitted or top-dose-only effect, or another doubt; inactive means no such curve, though single readings can be large; an effect the other way counts as inactive or inconclusive.

Rap guanine nucleotide exchange factor 3 (Homo sapiens), sequence (O95398 whole entry, looked up): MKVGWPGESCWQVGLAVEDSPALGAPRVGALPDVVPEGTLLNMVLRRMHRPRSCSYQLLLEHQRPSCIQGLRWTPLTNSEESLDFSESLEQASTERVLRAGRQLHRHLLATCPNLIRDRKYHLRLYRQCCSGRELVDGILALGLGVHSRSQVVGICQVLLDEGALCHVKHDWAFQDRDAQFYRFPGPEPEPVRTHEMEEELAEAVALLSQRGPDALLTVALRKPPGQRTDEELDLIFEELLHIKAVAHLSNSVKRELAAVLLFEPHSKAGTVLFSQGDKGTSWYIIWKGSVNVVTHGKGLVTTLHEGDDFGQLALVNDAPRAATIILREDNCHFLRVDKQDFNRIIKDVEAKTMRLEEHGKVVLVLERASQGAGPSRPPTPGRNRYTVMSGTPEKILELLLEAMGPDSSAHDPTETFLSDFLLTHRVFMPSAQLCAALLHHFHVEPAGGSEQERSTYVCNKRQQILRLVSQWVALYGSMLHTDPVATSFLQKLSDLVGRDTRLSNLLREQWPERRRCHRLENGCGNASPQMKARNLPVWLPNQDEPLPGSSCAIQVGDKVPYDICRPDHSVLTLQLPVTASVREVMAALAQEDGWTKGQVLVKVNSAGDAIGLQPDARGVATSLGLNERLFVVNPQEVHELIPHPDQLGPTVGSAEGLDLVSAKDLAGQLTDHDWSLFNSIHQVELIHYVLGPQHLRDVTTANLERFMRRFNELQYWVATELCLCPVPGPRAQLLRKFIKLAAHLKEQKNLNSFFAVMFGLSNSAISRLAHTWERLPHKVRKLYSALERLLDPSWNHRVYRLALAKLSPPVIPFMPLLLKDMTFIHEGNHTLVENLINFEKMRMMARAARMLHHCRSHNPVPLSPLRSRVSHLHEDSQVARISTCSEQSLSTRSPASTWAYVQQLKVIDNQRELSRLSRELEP

`C=Cc1ccc(Cn2nc(-c3ccccc3)ccc2=O)cc1`: the Potency entry in assay [1] and in assay [3] was “inactive” throughout. Also, the activation in assay [2] was -8.97% [at 17.1 µM, percent relative to cAMP agonist control]; in assay [5], 15.7% [at 30.8 µM]. Also, the activity change, negative = inhibition in assay [4] was -16.6% [at 30.8 µM].

Regarding `CC(C)(C)c1ccc(C(=O)NCC2CCCN2S(=O)(=O)c2ccccc2)cc1` (stereo not given), the Potency entry in assay [1], in assay [2], in assay [3], in assay [4] and in assay [5] was “inactive” in each case.

As for `COc1cccc(OCc2cc(/C=N/Nc3ccc(C(=O)O)cc3)ccc2OC)c1`, the Potency entry in assay [1] and in assay [3] was “inactive” in each case. The activation in assay [2] is 6.81% [at 17.1 µM, percent relative to cAMP agonist control]; in assay [5], 21.5% [at 30.8 µM]. The activity change, negative = inhibition in assay [4] was -4.72% [at 30.8 µM].

Regarding `Cc1ccc(C)c(CSC2=NC(C)(C)Nc3ccccc32)c1`, the Potency result in assay [1], in assay [2], in assay [4] and in assay [5] was “inactive” in each case. In assay [3], the outcome was “inactive [at 12.7 µM]”.

On to `COc1ccc(/C=C2\Sc3ccc(C(=O)N4CCN(Cc5ccccc5)CC4)cc3N(C)C2=O)cc1OC`, for which the Potency result in assay [1], in assay [2], in assay [3], in assay [4] and in assay [5] was “inactive” each time.

For `COc1ccc(/C=N/NC(=O)c2cc(C(C)(C)C)[nH]n2)cc1COc1ccc(F)cc1F`, the Potency entry in assay [1] and in assay [3] was “inactive” in each case. Moreover, the activation in assay [2] was 3.4% [at 17.1 µM, percent relative to cAMP agonist control]; in assay [5], 19.8% [at 30.8 µM]. Moreover, the activity change, negative = inhibition in assay [4] is -14.1% [at 30.8 µM].

For `Cc1ccc(C(C)C)c(OCCCn2c(=O)oc3ccc(C)cc32)c1`, the Potency result in assay [1], in assay [2], in assay [3], in assay [4] and in assay [5] was “inactive” in each case.

As for `N#CCC(=O)Nc1ccc(C(=O)OCC(=O)Nc2ccc3ccccc3c2)cc1`, the Potency result in assay [1], in assay [2], in assay [3], in assay [4] and in assay [5] was “inactive” each time.

For the molecule `COC(=O)c1ccc2nc(-c3ccco3)c(Cc3ccc(OC)cc3C)n2c1`, the Potency result in assay [1], in assay [2], in assay [3], in assay [4] and in assay [5] was “inactive” in each case.

`COc1ccc(S(=O)(=O)NC(=O)C2(C)CCN2C(=O)C2(c3ccccc3)CCCC2)cc1` (stereo not given): the Potency result in assay [1] and in assay [3] was “inactive” throughout. The activation in assay [2] is -3.86% [at 17.1 µM, percent relative to cAMP agonist control]; in assay [5], -0.406% [at 30.8 µM]. The activity change, negative = inhibition in assay [4] is -2.65% [at 30.8 µM].

In the case of `COc1ccc(C(CCN(Cc2ccc(OC)c(OC)c2)C(C)=O)C(C)C)cc1` (stereo not given), the Potency result in assay [1], in assay [2], in assay [3], in assay [4] and in assay [5] was “inactive” each time.

Take `CCOc1ccc(C=NNc2ccc(S(=O)(=O)Nc3ccccc3C(=O)O)cc2[N+](=O)[O-])cc1`: the Potency result in assay [1] and in assay [3] was “inactive” throughout. Further, the activation in assay [2] was -0.564% [at 17.1 µM, percent relative to cAMP agonist control]; in assay [5], 21.3% [at 30.8 µM]. The activity change, negative = inhibition in assay [4] is 6.79% [at 30.8 µM].

Turning to `Oc1ccc(NCc2ccc(OCc3ccccc3Cl)cc2)cc1`, the Potency entry in assay [1], in assay [2], in assay [3] and in assay [4] was “inactive” in each case. The Potency in assay [5] was 56.2 µM (active).

As to `CC(C)C[C@H](NC(=O)C1(c2ccccc2)CCN(C(=O)OC(C)(C)C)CC1)C(=O)N1CCC[C@H]1C(=O)O`, the Potency result in assay [1], in assay [2], in assay [3], in assay [4] and in assay [5] was “inactive” each time.

`O=C(NCC(c1ccco1)N1CCCC1)c1ccccc1Sc1ccc(C(F)(F)F)cc1[N+](=O)[O-]` (stereo not given): the Potency entry in assay [1], in assay [2], in assay [3], in assay [4] and in assay [5] was “inactive” in each case.

As to `CCC(C)[C@H]1COCCS(=O)(=O)N1Cc1ccc(Cl)cc1Cl` (stereo not given in full), the Potency entry in assay [1], in assay [2], in assay [3], in assay [4] and in assay [5] was “inactive” in each case.

As for `COCC(=O)Oc1c(Sc2ccccc2[N+](=O)[O-])c(C)nn1C(C)(C)C`, the Potency result in assay [1], in assay [2], in assay [3], in assay [4] and in assay [5] was “inactive” throughout.

`CC(=O)Nc1ccc(S(=O)(=O)Nc2nc3ccccc3nc2-n2ccc(=NC(=O)c3ccccc3)cc2)cc1`: the Potency entry in assay [1] and in assay [3] was “inactive” each time. In addition, the activation in assay [2] was -0.645% [at 17.1 µM, percent relative to cAMP agonist control]; in assay [5], 5.94% [at 30.8 µM]. Moreover, the activity change, negative = inhibition in assay [4] is -23.7% [at 30.8 µM].

Take `CN(CC(=O)Nc1ccc(Cl)c(C(F)(F)F)c1)C(=O)Cc1c[nH]c2ccccc12`: the Potency entry in assay [1] and in assay [3] was “inactive” each time. Besides, the activation was 5.51% [at 17.1 µM, percent relative to cAMP agonist control] in assay [2] and 36.2% [at 30.8 µM] in assay [5]. Moreover, the activity change, negative = inhibition in assay [4] was -15.4% [at 30.8 µM].

`O=c1c2ccccc2nc(/C=C/c2cccnc2)n1Cc1ccccc1`: the Potency entry in assay [1] and in assay [3] was “inactive” in each case. The activation in assay [2] was 2.62% [at 17.1 µM, percent relative to cAMP agonist control]; in assay [5], 22.2% [at 30.8 µM]. The activity change, negative = inhibition in assay [4] was -16.6% [at 30.8 µM].

For `Cc1cccc(NC(=O)COC(=O)c2c(-c3ccccc3)noc2C)c1`, the Potency entry in assay [1] and in assay [3] was “inactive” each time. The activation was 4.55% [at 17.1 µM, percent relative to cAMP agonist control] in assay [2] and 24.2% [at 30.8 µM] in assay [5]. Also, the activity change, negative = inhibition in assay [4] was -6.85% [at 30.8 µM].

Regarding `CC(=O)NS(=O)(=O)c1ccc(Nc2ccc([N+](=O)[O-])c3nonc23)cc1`, the Potency result in assay [1] and in assay [3] was “inactive” in each case. The activation was 14.6% [at 17.1 µM, percent relative to cAMP agonist control] in assay [2] and 1.5% [at 30.8 µM] in assay [5]. For the same molecule, the activity change, negative = inhibition in assay [4] was -18.4% [at 30.8 µM].

As to `COc1cc(O)c(C(CC(=O)N2CCCC(C)C2)c2ccc3c(c2)OCO3)c(OC)c1` (stereo not given), the Potency entry in assay [1] and in assay [3] was “inactive” in each case. Moreover, the activation was -10.6% [at 17.1 µM, percent relative to cAMP agonist control] in assay [2] and 13.2% [at 30.8 µM] in assay [5]. Besides, in assay [4], the activity change, negative = inhibition is -20% [at 30.8 µM].

As to `Cc1nn(-c2ccc(F)cc2)c(-n2cccc2)c1C(=O)N1CCN(c2ccc(F)cc2)CC1`, the Potency entry in assay [1], in assay [2], in assay [4] and in assay [5] was “inactive” throughout. Moreover, the outcome in assay [3] was “inactive [at 12.7 µM]”.

As for `CC(C)c1ccc(S(=O)(=O)Nc2ccc3c(c2)OCO3)cc1`, the Potency result in assay [1], in assay [2], in assay [3], in assay [4] and in assay [5] was “inactive” throughout.

With `COc1ccc(-c2[nH]c(-c3ccc(F)cc3)nc2SCC(=O)Nc2ccc(OC)c(OC)c2)cc1`, the Potency entry in assay [1], in assay [2], in assay [3], in assay [4] and in assay [5] was “inactive” throughout.

Consider `O=[N+]([O-])c1cc2c(cc1CN1CCN(CCOCCO)CC1)OCO2`, for which the Potency result in assay [1], in assay [2], in assay [3], in assay [4] and in assay [5] was “inactive” each time.

In the case of `C[C@H]1CN([C@@H](C)CO)C(=O)c2cccc(NC(=O)C3CC3)c2O[C@H]1CN(C)S(=O)(=O)c1ccccc1`, the Potency result in assay [1], in assay [2], in assay [3], in assay [4] and in assay [5] was “inactive” each time.

As to `O=c1[nH]c(C2CCN(S(=O)(=O)c3ccccc3F)CC2)nc2c1nnn2Cc1ccc(F)cc1`, the Potency entry in assay [1], in assay [2], in assay [3], in assay [4] and in assay [5] was “inactive” throughout.

Regarding `CCOC(=O)C(NS(=O)(=O)c1ccc(C)cc1)(C(F)(F)F)P(=O)(OCC(C)C)OCC(C)C` (stereo not given), the Potency result in assay [1], in assay [2], in assay [3], in assay [4] and in assay [5] was “inactive” in each case.

On to `CC(C)(C)NC(=O)C(c1ccc(C#N)cc1)n1c(=O)c(-c2ccco2)nc2ccccc21` (stereo not given), for which the Potency result in assay [1], in assay [2], in assay [3], in assay [4] and in assay [5] was “inactive” throughout.

Turning to `COCCn1c(SCC(=O)c2c(C)[nH]c3ccccc23)nc2cc(C(=O)NC(C)C)ccc2c1=O`, the Potency result in assay [1], in assay [2], in assay [3], in assay [4] and in assay [5] was “inactive” in each case.

`CC(=O)N1CCN(Cc2cc(=O)oc3ccc4ccccc4c23)CC1`: the Potency result in assay [1] and in assay [3] was “inactive” each time. Moreover, the activation was 4.37% [at 17.1 µM, percent relative to cAMP agonist control] in assay [2] and 27.9% [at 30.8 µM] in assay [5]. In addition, the activity change, negative = inhibition in assay [4] was 9.94% [at 30.8 µM].

Source of the values: PubChem BioAssay (NCATS).
